According to paper PMC5540273 (PLoS ONE, 2017):

Legend:
Conditions in all cases: concentration: 1 μM, replicates: in singlicate; n = 1
EPHA2 = test system: EPHA2
EPHA3 = test system: EPHA3
EPHA4 = test system: EPHA4
EPHA5 = test system: EPHA5
EPHA6 = test system: EPHA6
EPHA7 = test system: EPHA7
EPHA8 = test system: EPHA8
EPHB1 = test system: EPHB1
EPHB2 = test system: EPHB2
EPHB3 = test system: EPHB3
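Also: KINOMEscan kinase panel screen.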

SMILES | %Inh (EPHA2) [%] | %Inh (EPHA3) [%] | %Inh (EPHA4) [%] | %Inh (EPHA5) [%] | %Inh (EPHA6) [%] | %Inh (EPHA7) [%] | %Inh (EPHA8) [%] | %Inh (EPHB1) [%] | %Inh (EPHB2) [%] | %Inh (EPHB3) [%]
Fc1ccc(-c2nc3n(c2-c2ccncc2)CCS3)cc1 [GI98581] | 12 | 0 | 0 | 10 | 19 | 4 | 11 | 9 | 15 | 19
CC(C)c1cc(-c2ccc3c(N)n[nH]c3c2)nc(N)n1 [GSK2250882] | 17 | 11 | 16 | 0 | 17 | 3 | 8 | 17 | 0 | 29
Cc1c(Cn2c3ccccc3n3c(=O)cc(N4CCOCC4)nc23)cccc1C(F)(F)F [GSK2306394] | 0 | 0 | 0 | 0 | 0 | 7 | 13 | 22 | 0 | 0
COC(=O)C(NC(=O)NC1CCN(c2ccnc(Nc3ccc(F)cc3)n2)C1)c1ccccc1 (centres unmarked) [GSK1379712] | 0 | 0 | 3 | 0 | 2 | 0 | 10 | 10 | 11 | 1
CCn1c(-c2c(N)noc2C)nc2cnccc21 [SB-737856] | 15 | 0 | 29 | 7 | 21 | 14 | 33 | 12 | 0 | 26
